Screening results (PubChem BioAssay)
A selection: hits, their analogues and other compounds. The true share with any hit is near 21%.
Pf growth 96h = Primary qHTS for delayed death inhibitors of the malarial parasite plastid, 96 hour incubation. P. falciparum luciferase reporter growth, 96 h. Potency, µM (top dose mostly 28.7 µM), usual class: inhibitors. 6.9% of 320,000 active
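P. falciparum expressing integrated firefly luciferase, in erythrocytes at 2% hematocrit, 0.05% parasitemia, incubated with compounds 96 h at 37 C, 5% CO2. Growth inhibition read as loss of luminescence; two-generation exposure targets delayed-death apicoplast inhibitors.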
Pf growth 48h = Primary qHTS for delayed death inhibitors of the malarial parasite plastid, 48 hour incubation. P. falciparum luciferase growth in erythrocytes, 48 h. Potency, µM (titrated, usually from 28.7 µM), usual class: inhibitors. 5.9% of 310,000 active. AID 504832, 2011
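Parasite viability was followed by luminescence of a genomically integrated firefly luciferase. Cultures held 0.1% parasitemia at 2% hematocrit (final), incubated under 5% CO2 at 37 C.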
Shiga inhibitor = A qHTS for Small Molecule Inhibitors of Shiga Toxin. Vero cells, Shiga toxin protein synthesis inhibition reporter. 9.2% of 290,000 active. inhibition, % at 38.7 µM; in the data active means inhibition mostly above about 28%, no sharp cut-off; inactive means mostly below about 43%
Cycloheximide cs = Cycloheximide Counterscreen for Small Molecule Inhibitors of Shiga Toxin | AID 2314, 2010 | cell reporter, cycloheximide protein synthesis inhibition counterscreen | max response, % | 12% of 300,000 active; in the data active means max response mostly above about 13%, no sharp cut-off; inactive means mostly below about 14%; further: read at 38.3 µM for the half of the compounds with a filed dose
Numbers stand for hits; – = inactive; ? = inconclusive; · = no result given; + = active, no number; [ ] = another dose, or the depositor's remark. Unless noted, the call rests on the fitted dose curve; in most records, active means well fitted inhibition curve with a large enough effect; inconclusive means small, poorly fitted or top-dose-only effect, or another doubt; inactive means no such curve, though single readings can be large or run the other way.

SMILES	Pf growth 96h	Pf growth 48h	Shiga inhibitor	Cycloheximide cs
CCCCOc1ccc(-c2cn3ccccc3n2)cc1[N+](=O)[O-]	–	–	103.4	62.0
O=C(NC(=S)Nc1ccccn1)c1cc(-c2ccccc2)nc2ccccc12	–	–	–	–
COc1ccc(N(CC(=O)Nc2ccc3c(c2)OCCO3)S(=O)(=O)c2cccnc2)cc1	?	–	–	20
CN(C)c1ccc(/C=N/n2c(-c3ccccc3Br)n[nH]c2=S)cc1	–	–	–	17.4
O=C(CSc1ncccn1)n1c2c(c3ccccc31)CCCC2	–	–	52	33
O=C(Nc1ccc2c(c1)nc1n2CCN(Cc2ccccc2)C1)c1cccs1	–	?	–	–
CCOc1ccc2[nH]c3c(N4CCc5ccccc5C4)ncnc3c2c1	13µM	?	–	–
O=C(CSc1nnc2sc3ccccc3n12)NCc1ccc2c(c1)OCO2	?	–	–	–
COc1ccc(NC(=S)Nc2ncccc2C)c(OC)c1	?	–	–	62.8
CCOCCCNC(=O)C(c1ccc(OC)cc1)N(Cc1cccs1)C(=O)c1ccccn1 (stereo unspecified)	–	–	–	–
CCOc1ccc(S(=O)(=O)Nc2ccc(F)cc2)c(C)c1C	–	·	–	–
c1csc(-c2cnc3ccccc3n2)c1	–	·	75.0	29.5
CCNC(=S)NNC(=O)c1cc(-c2cccc(OCC)c2)nc2ccccc12	·	?	–	14
COc1ccc(C2NC(=O)CCC2[N+](=O)[O-])c(OC)c1OC (stereo unspecified)	?	–	–	–
CN(Cc1ccccc1)S(=O)(=O)c1ccc(S(=O)(=O)N(Cc2ccc(F)cc2)C2CCCC2)cc1	·	?	–	–
O=C(N/N=C/c1cccnc1)c1cccc(NC(=O)c2ccc(Cl)cc2)c1	–	?	–	–
O=S(=O)(c1ccc(Br)cc1)N1CCCC1c1nc2ccccc2s1 (stereo unspecified)	?	10µM	–	–
COc1ccc(/C=N\NC(=O)c2ccccc2)cc1COc1ccc(F)cc1	?	?	–	27
O=C(CN1CCN(C(=O)C2CC2)CC1)Nc1cc(C(F)(F)F)cc(C(F)(F)F)c1	–	–	·	·
COc1ccc(CC(=O)Nc2nc3ccccc3[nH]2)cc1	–	?	–	–
Cc1cccc(N=Cc2[nH]c3ccc(Br)c(Cl)c3c2O)c1	–	15µM	63	–
O=C(NC1(N2CCOCC2)CC1)c1ccc(Cl)cc1	–	–	–	–
CCOC(=O)c1c(C)[nH]c(C)c1C(=O)CN1C(=O)NC(CC(C)C)C1=O (stereo unspecified)	–	9.3µM	–	–
COc1ccccc1NC(=O)CSc1nnc(CCNC(=O)c2ccc(C)cc2)n1C	–	?	–	15
O=C(NC(CO)(CO)CO)[C@@H]1CCCN1S(=O)(=O)c1cccc2cccnc12	–	–	·	·
SMILES	Pf growth 96h	Pf growth 48h	Shiga inhibitor	Cycloheximide cs
COC1CCCN(Cc2cn(C)nc2-c2ccc(Oc3ccccc3)cc2)C1 (stereo unspecified)	?	–	–	–
Oc1cccc2c(NC(=S)Nc3ccc(SC(F)F)cc3)cccc12	–	–	134.9	82.3
CCNc1nc(NCC)nc(SCCOC(=O)COc2ccc(Cl)cc2Cl)n1	·	–	–	–
Cc1nc(N2CCOCC2)[nH]c(=O)c1CCC(C)C	·	–	–	–
Cc1c(Cl)cccc1-c1ccc(/C=N/n2cnnc2)o1	8.3µM	·	–	–
O=C(COC(=O)/C=C/c1ccc2c(c1)OCO2)NCc1ccccc1	–	–	·	·
CN1CCN(NC(=O)c2cccc(Br)c2)CC1	–	–	–	–
C=CCc1cccc(CNc2nc3ccccc3n2CCC)c1O	·	12µM	–	–
CSCCC1COC(c2cccs2)=N1 (stereo unspecified)	?	–	65	39
c1ccc(-c2nnc(CN3CCCCC3)o2)cc1	–	–	75.1	40.9
C/C(=N/NS(=O)(=O)c1ccccc1)c1c[nH]c2ccccc12	?	–	–	–
COc1ccc(NC(=O)c2cc3ccccc3o2)cn1	–	–	·	36
COc1ccc(CCN(C)C(=O)c2ccc(COc3ccccc3)o2)cc1OC	?	–	–	–
Oc1ccc(N=Nc2ccccc2)o1	–	–	42.1	30.1
CN1CCN(S(=O)(=O)c2ccc(-c3ccc(Cl)cc3)cc2)CC1	·	–	–	–
Cc1cc(C)nc(/N=C(\N)Nc2ccc(S(=O)(=O)Nc3nccc(C)n3)cc2)n1	4.1µM	–	–	–
NC(=O)C1CCN(C(=O)C2CCN(C(=O)Nc3ccccc3)CC2)CC1	–	?	·	·
O=C1/C(=C\c2ccco2)NC(=S)N1c1ccccc1	?	–	–	18
CN(Cc1nc(-c2cccnc2)no1)S(=O)(=O)c1ccc(Br)cc1	8.3µM	–	–	–
COc1ccc(OC)c(NC(=O)c2cccnc2Sc2cc(C)ccc2C)c1	?	10µM	–	–
C/C(=N\NC(=O)c1ccccc1)c1ccc(N2CCOCC2)cc1	–	·	54	58
O=C(OCCN1C(=O)c2ccccc2C1=O)c1ccccc1	–	–	–	24
N#Cc1c(/N=C/c2ccc(Br)s2)sc2c1CCC2	–	–	15	–
[N-]=[N+]=NC[C@H](Cc1ccccc1)N1CC[C@@H](NC(=O)OCc2ccccc2)CCC1=O	?	–	–	–
COc1ccccc1NC(=O)c1ccccc1C(=O)Nc1ccccc1OC	–	–	–	–
SMILES	Pf growth 96h	Pf growth 48h	Shiga inhibitor	Cycloheximide cs
COc1cc(/C=N/O)ccc1Oc1cnccn1	–	·	–	–
C[C@H](NC(=O)[C@H](Cc1ccccc1)NC(=O)c1cc2cc(Cl)ccc2n1C)C(=O)O	–	–	–	–
O=C(Nc1cccn2ncnc12)c1cccc(C(F)(F)F)c1	–	–	–	24
COc1ccc(CN(C)C(C)C(=O)N(C)CC(=O)Nc2ccc(C)cc2)cc1F (stereo unspecified)	?	–	·	·
CCCCc1ccc(NC(=O)CN2C(=O)C3CCCCC3C2=O)cc1 (stereo unspecified)	–	–	·	·
CC1(C)OC(=O)N(c2ccccc2)C12C=Cc1c(ccc3ccccc13)O2 (stereo unspecified)	–	13µM	–	–
CCOC(=O)c1sc(NC(=O)CCCn2nc([N+](=O)[O-])cc2C)c(C(=O)OCC)c1C	–	–	–	–
CCCc1[nH]n(-c2nc3ccccc3s2)c(=O)c1C=NCCN1CCOCC1	?	–	–	–
CC(Oc1ncnc2ccccc12)C(=O)Nc1cccc(S(=O)(=O)N2CCOCC2)c1 (stereo unspecified)	?	–	–	–
N#Cc1cccc(S(=O)(=O)NCc2nnc3ccccn23)c1	–	–	·	·
CC(C)(C)n1nc2c(c1NC(=O)c1cc3ccccc3o1)CS(=O)(=O)C2	–	–	–	–
